Among all 3,200 compounds or so, about 300 (9.4%) showed activity. Shown is part of a subset that was picked to be rich in actives.
Test system: A673/TR/shEF
Test: cell viability (LOESS-normalised, relative to median of negative controls) (log2 ratio); higher = more viable cells (less compound effect), active = hit call of the paper (over 3 MAD below the median)
Settings: treatment time: 72 h
How it was run: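 Doxycycline, present or absent from 24 h before compounds, was used to induce EWS-FLI1 shRNA knockdown in A673/TR/shEF Ewing sarcoma cells at 1,500 per well in 384-well plates. Cells then received library compounds at two or more concentrations, or DMSO controls, for three days. Viability was measured by CellTiter-Glo luminescence on an Envision reader, and per-plate LOESS correction, division by the negative-control median and log2 transformation followed.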

[1] = 0.25 µM, library screen: screen2, EWS-FLI1 expression: high (no doxycycline)
[2] = 0.25 µM, library screen: screen2, EWS-FLI1 expression: low (doxycycline-induced shRNA knockdown)
[3] = 2.5 µM, library screen: screen2, EWS-FLI1 expression: high (no doxycycline)
[4] = 2.5 µM, library screen: screen2, EWS-FLI1 expression: low (doxycycline-induced shRNA knockdown)
[5] = 0.25 µM, library screen: screen1, EWS-FLI1 expression: high (no doxycycline)
[6] = 0.25 µM, library screen: screen1, EWS-FLI1 expression: low (doxycycline-induced shRNA knockdown)
[7] = 2.5 µM, library screen: screen1, EWS-FLI1 expression: high (no doxycycline)
[8] = 2.5 µM, library screen: screen1, EWS-FLI1 expression: low (doxycycline-induced shRNA knockdown)
[9] = 0.025 µM, library screen: screen2, EWS-FLI1 expression: high (no doxycycline)
[10] = 0.025 µM, library screen: screen2, EWS-FLI1 expression: low (doxycycline-induced shRNA knockdown)
[11] = 25 µM, library screen: screen2, EWS-FLI1 expression: high (no doxycycline)
[12] = 25 µM, library screen: screen2, EWS-FLI1 expression: low (doxycycline-induced shRNA knockdown)
[13] = 0.103 µM, library screen: screen3, EWS-FLI1 expression: high (no doxycycline)
[14] = 0.103 µM, library screen: screen3, EWS-FLI1 expression: low (doxycycline-induced shRNA knockdown)
[15] = 0.308 µM, library screen: screen3, EWS-FLI1 expression: high (no doxycycline)
[16] = 0.308 µM, library screen: screen3, EWS-FLI1 expression: low (doxycycline-induced shRNA knockdown)
[17] = 0.926 µM, library screen: screen3, EWS-FLI1 expression: high (no doxycycline)
[18] = 0.926 µM, library screen: screen3, EWS-FLI1 expression: low (doxycycline-induced shRNA knockdown)
[19] = 2.8 µM, library screen: screen3, EWS-FLI1 expression: high (no doxycycline)
[20] = 2.8 µM, library screen: screen3, EWS-FLI1 expression: low (doxycycline-induced shRNA knockdown)
[21] = 8.3 µM, library screen: screen3, EWS-FLI1 expression: high (no doxycycline)
[22] = 8.3 µM, library screen: screen3, EWS-FLI1 expression: low (doxycycline-induced shRNA knockdown)
[23] = 25 µM, library screen: screen3, EWS-FLI1 expression: high (no doxycycline)
[24] = 25 µM, library screen: screen3, EWS-FLI1 expression: low (doxycycline-induced shRNA knockdown)
[25] = 0.025 µM, library screen: screen1, EWS-FLI1 expression: high (no doxycycline)
[26] = 0.025 µM, library screen: screen1, EWS-FLI1 expression: low (doxycycline-induced shRNA knockdown)
[27] = 25 µM, library screen: screen1, EWS-FLI1 expression: high (no doxycycline)
[28] = 25 µM, library screen: screen1, EWS-FLI1 expression: low (doxycycline-induced shRNA knockdown)

Measured: cell viability (log2)

CC(C)(C)[C@]1(O)CCN2CC3c4ccccc4CCc4cccc(c43)[C@@H]2C1 (some centres undefined)
inactive: [1] 0.166 | [2] 0.165 | [3] 0.11 | [4] 0.076

CC12CCC3c4ccc(OCc5ccccc5)cc4CCC3C1C[C@@H](O)[C@@H]2O (some centres undefined)
inactive: [5] 0.0858 | [6] 0.0634 | [7] 0.147 | [8] 0.17

COc1cc(NC(C)CCCN)c2ncccc2c1 (centres undefined)
inactive: [9] 0.0561 | [10] -0.00137 | [5] 0.054 | [6] 0.199 | [1] 0.0891 | [2] 0.0483 | [7] 0.127 | [8] 0.305 | [3] 0.104 | [4] -0.00544 | [12] -0.0311
active: [11] -0.632

CCCCC1=NC2(CCCC2)C(=O)N1Cc1ccc(-c2ccccc2-c2nn[nH]n2)cc1
inactive: [13] 0.107 | [14] 0.0606 | [5] 0.058 | [6] 0.0291 | [15] -0.0112 | [16] 0.0296 | [17] 0.00566 | [18] 0.0237 | [7] 0.0857 | [8] 0.072 | [19] 0.0909 | [20] 0.0243 | [21] 0.0907 | [22] 0.057 | [23] 0.0719 | [24] 0.134

CC(C)[C@@H]1CC[C@@H](C)CC1=O
inactive: [5] 0.057 | [6] 0.0478 | [7] 0.148 | [8] 0.0792

CN1CCCC(n2nc(Cc3ccc(Cl)cc3)c3ccccc3c2=O)CC1 (centres undefined)
inactive: [13] 0.00451 | [14] 0.0233 | [15] 0.0154 | [16] 0.0686 | [17] 0.0285 | [18] 0.0485 | [19] 0.0385 | [20] 0.0809 | [21] 0.0197 | [22] 0.0247 | [23] -0.00429 | [24] -0.0202

O=C(c1cc(Cc2n[nH]c(=O)c3ccccc23)ccc1F)N1CCN(C(=O)C2CC2)CC1
inactive: [13] -0.00614 | [14] 0.0146 | [15] -0.0732 | [16] -0.0144 | [17] 0.00937 | [18] 0.0508 | [19] -0.137 | [20] 0.0104 | [21] -0.158 | [22] -0.00135
active: [23] -0.244 | [24] -0.143

CC(=O)[C@H]1CCC2C3CC=C4C[C@@H](OS(=O)(=O)O)CC[C@]4(C)C3CC[C@@]21C (some centres undefined)
inactive: [1] 0.147 | [2] 0.0952 | [3] 0.0185 | [4] -0.0104

COc1ccc(-c2coc3c(OC)c(OC)cc(OC)c3c2=O)cc1
inactive: [5] 0.0837 | [6] 0.0693 | [7] 0.102 | [8] 0.078

CCOc1ccccc1N1C(=O)c2cccc3cccc(c23)C1=O
inactive: [5] 0.0619 | [6] 0.0408 | [7] 0.058 | [8] 0.0712

C=CC(=O)N1CCC[C@@H](n2nc(-c3ccc(Oc4ccccc4)cc3)c3c(N)ncnc32)C1
inactive: [13] -0.0901 | [14] 0.0229 | [15] -0.0466 | [16] 0.0297 | [17] 0.021 | [18] 0.0235 | [19] -0.0315 | [20] 0.0823 | [21] -0.0558 | [22] 0.16 | [23] -0.158 | [24] 0.0664

CC(C)(C)n1nc(-c2ccc(Cl)cc2)c2c(N)ncnc21
active: [7] -0.388 | [27] -0.453
inactive: [25] 0.227 | [26] -0.0277 | [5] 0.174 | [6] 0.0475 | [8] 0.0249 | [28] -0.00123

CCc1nc(N)nc(N)c1-c1ccc(Cl)cc1
inactive: [9] 0.129 | [10] 0.0541 | [13] 0.0417 | [14] 0.0477 | [5] 0.0408 | [6] 0.123 | [1] 0.112 | [2] 0.0163 | [15] 0.0837 | [16] 0.135 | [17] 0.0823 | [18] 0.107 | [7] 0.0817 | [8] 0.0354 | [3] 0.122 | [4] 0.129 | [19] 0.0808 | [20] 0.046 | [21] 0.0995 | [22] 0.0615 | [11] 0.0523 | [12] -0.0463 | [23] 0.153 | [24] 0.146

Cc1ccc(-c2nn(C(C)(C)C)c3ncnc(N)c23)cc1
inactive: [25] 0.00835 | [26] -0.00557 | [5] 0.0184 | [6] 0.0452 | [7] -0.0765 | [8] 0.104 | [28] -0.07
active: [27] -0.108

CC(=O)Oc1cc2c(c(C)c1OC(C)=O)CC=C1[C@@]2(C)CC[C@@]2(C)[C@@H]3C[C@](C)(C(=O)O)CC[C@]3(C)CC[C@]12C
inactive: [5] 0.0258 | [6] 0.000386 | [7] 0.0381 | [8] 0.209

CCN1CCN(CC(O)COc2cc(C)c(Cl)c(C)c2)CC1 (centres undefined)
inactive: [5] 0.082 | [6] 0.0372 | [7] 0.096 | [8] 0.29

CCCCCCCCCC(=O)N[C@@H](Cc1c[nH]c2ccccc12)C(=O)N[C@@H](CC(N)=O)C(=O)N[C@@H](CC(=O)O)C(=O)NC1C(=O)NCC(=O)N[C@@H](CCCN)C(=O)N[C@@H](CC(=O)O)C(=O)N[C@H](C)C(=O)N[C@@H](CC(=O)O)C(=O)NCC(=O)N[C@H](CO)C(=O)N[C@@H](C(C)CC(=O)O)C(=O)N[C@@H](CC(=O)c2ccccc2N)C(=O)OC1C (some centres undefined)
inactive: [13] -0.000338 | [14] -0.000608 | [15] 0.0186 | [16] 0.0343 | [17] 0.103 | [18] 0.0444 | [19] 0.0611 | [20] 0.0124 | [21] 0.0568 | [22] 0.116 | [23] -0.0118 | [24] -0.0633

COc1cc(OC)cc(C(CNc2ncnc3c2ncn3C2O[C@H](CO)[C@@H](O)[C@H]2O)c2ccccc2C)c1 (some centres undefined)
inactive: [1] 0.151 | [2] 0.0311 | [3] 0.147 | [4] 0.121

C#CCCCCCCCCCCC[C@@H](O)C[C@@H](O)COC(C)=O
inactive: [5] 0.145 | [6] 0.0417 | [7] 0.08 | [8] 0.0325

COc1ccc(CN2CCN(Cc3ccccc3C(F)(F)F)CC2)c(OC)c1OC
inactive: [5] -0.00682 | [6] 0.0327 | [7] 0.087 | [8] 0.144

CC=C(C)C(=O)OC1Cc2c(ccc3ccc(=O)oc23)OC1(C)C (centres undefined)
inactive: [5] 0.052 | [6] 0.0529 | [7] 0.186 | [8] 0.0456

CCCCCCCCCCCCCCCCCCOCC(O)CO (centres undefined)
inactive: [5] 0.0496 | [6] 0.117 | [7] 0.142 | [8] 0.0249

COc1ccc2c(c1)OCC(Cc1ccc(OC)c(OC(C)=O)c1)C2=O (centres undefined)
inactive: [5] 0.0793 | [6] -0.0163 | [8] -0.0188
active: [7] -0.246

COc1ccc2c(c1)OC[C@@H](Cc1ccc(OC)c(OC)c1)[C@@H]2O
inactive: [5] 0.137 | [6] -0.0181 | [7] 0.209 | [8] 0.0843

COc1ccc2c(c1)OC[C@@H](Cc1ccc(OC)c(OC)c1)C2=O
inactive: [5] -0.018 | [6] 0.0264 | [7] 0.11 | [8] 0.0741

Oc1cc(O)c2c(c1)O[C@H](c1cc(O)c(O)c(O)c1)[C@H](O)[C@H]2c1c(O)cc(O)c2c1O[C@H](c1cc(O)c(O)c(O)c1)[C@H](O)[C@H]2c1c(O)cc(O)c2c1O[C@H](c1cc(O)c(O)c(O)c1)[C@H](O)C2
inactive: [5] -0.0224 | [6] 0.066 | [7] 0.107 | [8] 0.0716

OC[C@H]1O[C@@H](O[C@H]2[C@H](O)[C@@H](O)C(O)O[C@@H]2CO)[C@H](O)[C@@H](O)[C@@H]1O (some centres undefined)
inactive: [5] -0.0294 | [6] 0.0659 | [7] 0.116 | [8] 0.0995

CC(C)(C)C(=O)OCOP(=O)(COCCn1cnc2c(N)ncnc21)OCOC(=O)C(C)(C)C
active: [19] -0.371 | [21] -0.686 | [23] -1.44 | [24] -0.304
inactive: [13] -0.0455 | [14] 0.0657 | [15] -0.0326 | [16] 0.0345 | [17] -0.105 | [18] -0.0287 | [20] -0.0209 | [22] -0.0516

Nc1ncnc2c1ncn2[C@@H]1O[C@H](COP(=O)(O)O)[C@@H](O)[C@H]1O
inactive: [5] 0.101 | [6] -0.0633 | [7] 0.171 | [8] 0.117

C[C@H](Cn1cnc2c(N)ncnc21)OCP(=O)(O)O
inactive: [13] 0.0857 | [14] 0.09 | [1] 0.128 | [2] 0.113 | [15] 0.00908 | [16] 0.0155 | [17] 0.0338 | [18] 0.0939 | [3] 0.189 | [4] 0.0365 | [19] 0.0533 | [20] 0.0269 | [21] -0.0007 | [22] 0.0852 | [23] 0.0436 | [24] 0.126

CC1CCC(O)C/C1=C/C=C1\CCCC2(C)C1CCC2C(C)/C=C/C(C)C(C)C (centres undefined)
inactive: [5] 0.0469 | [6] 0.0169 | [7] 0.0774 | [8] 0.0401

From the supplement of paper PMC6089552
